Test results taken from PMC4336329 (PLoS ONE, 2015).
Among all 310,000 compounds or so, about 14,000 (4.5%) showed an effect of 50% or more. Effects have a minus sign here. Shown is part of a subset that was picked to be rich in strong results.

target: human ether-à-go-go-related gene (hERG) potassium channel (human, UniProt Q12809); test: primary screen, population patch clamp on CHO cells stably expressing hERG; higher = less effect of the substance
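Also: peak tail current of the secondary pulse compared with the same well before compound.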

Chain of human ether-à-go-go-related gene (hERG) potassium channel (Q12809 whole entry, looked up): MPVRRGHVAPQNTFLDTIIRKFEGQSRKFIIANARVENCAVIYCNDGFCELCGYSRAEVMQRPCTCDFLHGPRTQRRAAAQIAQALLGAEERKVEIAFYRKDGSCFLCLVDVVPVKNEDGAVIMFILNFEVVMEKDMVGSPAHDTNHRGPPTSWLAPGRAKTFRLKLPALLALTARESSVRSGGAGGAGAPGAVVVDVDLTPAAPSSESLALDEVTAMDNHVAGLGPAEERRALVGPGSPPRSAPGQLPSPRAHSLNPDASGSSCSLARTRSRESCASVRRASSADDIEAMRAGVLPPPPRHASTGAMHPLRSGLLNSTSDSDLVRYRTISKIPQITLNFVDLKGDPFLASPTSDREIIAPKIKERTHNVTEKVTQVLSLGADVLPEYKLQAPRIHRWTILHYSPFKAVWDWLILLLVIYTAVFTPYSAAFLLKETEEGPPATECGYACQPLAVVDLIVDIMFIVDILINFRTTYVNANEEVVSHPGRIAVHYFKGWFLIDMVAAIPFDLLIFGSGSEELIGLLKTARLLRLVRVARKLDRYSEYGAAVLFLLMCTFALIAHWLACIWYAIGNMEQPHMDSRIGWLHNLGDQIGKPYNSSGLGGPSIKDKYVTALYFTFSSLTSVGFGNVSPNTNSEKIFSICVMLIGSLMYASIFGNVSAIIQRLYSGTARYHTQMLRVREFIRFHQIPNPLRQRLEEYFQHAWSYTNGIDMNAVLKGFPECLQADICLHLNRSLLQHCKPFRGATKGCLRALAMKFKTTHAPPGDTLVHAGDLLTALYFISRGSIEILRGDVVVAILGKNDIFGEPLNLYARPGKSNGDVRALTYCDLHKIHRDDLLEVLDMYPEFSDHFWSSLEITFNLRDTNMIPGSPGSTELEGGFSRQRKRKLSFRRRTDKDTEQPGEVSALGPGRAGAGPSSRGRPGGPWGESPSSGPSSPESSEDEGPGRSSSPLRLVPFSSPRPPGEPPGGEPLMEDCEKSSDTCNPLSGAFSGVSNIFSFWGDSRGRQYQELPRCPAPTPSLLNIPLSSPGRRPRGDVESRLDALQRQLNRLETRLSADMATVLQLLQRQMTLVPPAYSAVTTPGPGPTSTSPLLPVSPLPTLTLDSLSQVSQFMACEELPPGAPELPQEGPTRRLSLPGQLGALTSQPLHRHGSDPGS

Compound | hERG current change (%, negative = inhibition) at 10uM [%]
O=C(CSc1nnc(-c2cccs2)n1-c1ccccc1)Nc1ccccc1 | -44.3
O=C(Nc1cnn(Cc2ccccc2)c1)c1cc2nc(-c3ccco3)cc(C(F)(F)F)n2n1 | 7.2
CC(=O)N1CCN(c2ccc(Nc3ncnc4c3oc3ccccc34)cc2)CC1.Cl | -65.9
CC(C)(C)OC(=O)N1CCC(CC2CC(c3ccccc3)=NO2)(C(=O)O)CC1 (centres unmarked) | 14.7
Cc1ccc(S(=O)(=O)/N=C2\C=C(Nc3cccc(C(=O)O)c3)C(=O)c3ccccc32)c(C)c1 | 27.9
CCn1c(SCC(=O)c2ccccc2)nnc1-c1cccs1 | -14.8
CCN(C(=O)CSc1nc2ccccc2c(=O)n1Cc1ccc(C)cc1)C1CCS(=O)(=O)C1 (centres unmarked) | -71
OCCOCCNc1ncnc2c1c(-c1ccccc1)cn2-c1ccccc1 | -50.6
Cc1nc([N+](=O)[O-])cn1CC(O)c1ccc(-c2ccccc2)cc1 (centres unmarked) | -44.3
Cn1c(SCC(=O)NCCc2ccccc2)nnc1-c1ccco1 | -4.63
CCOc1ncccc1C(=O)OCC(=O)Nc1ccc2c(c1)OCO2 | 12.6
CCCc1cc(=O)[nH]c(SCC(=O)N(CC)Cc2ccccc2)n1 | 7.9
CC(C(=O)NC(N)=O)N1C(=O)NC(c2ccccc2)(c2ccccc2)C1=O (centres unmarked) | -14.9
CCN(C(=O)COc1ccccc1C(=O)NCc1ccccc1)C1CCS(=O)(=O)C1 (centres unmarked) | -22.1
C=CCn1c(SCCCCCC)nc(O)cc1=O | -4
Cc1ccc(C)c(S(=O)(=O)N2CCN(c3nc(CN4CCOCC4)nc4sc(C)c(C)c34)CC2)c1 | -57.1
O=[N+]([O-])c1ccc(OC/C=C2\Oc3ccc([N+](=O)[O-])cc3C2N2CCOCC2)cc1 (centres unmarked) | -71.7
COc1ccc(OCc2nc3c4c(ncn3n2)-c2ccccc2CC42CCCC2)cc1 | 6.66
Cc1ccc(OCCCCCN2CCOCC2)cc1 | 4.39
C=C(C)[C@@H]1CC=C(CN2CCC(CCOC)(C(=O)OCC)CC2)CC1 | -64.7
CCCCn1c(SCC(=O)Nc2cccc(C)n2)nnc1-c1ccco1 | -76
CC(C)N1CCC(N2CCN(CCCc3ccccc3)CC2CCO)CC1 (centres unmarked) | 10.1
COc1ccc(-c2cn(CC3CCCCC3)nn2)cc1 | 15.3

Compound | hERG current change (%, negative = inhibition) at 10uM [%]
Cl.OC(CN1C2=NCCN2c2ccccc21)c1ccccc1 (centres unmarked) | -42.7
Cc1ccc(C(=O)OCCc2sc[n+](Cc3ccccc3)c2C)cc1.[Cl-] | -70.1
Cl.O=C(CN1CCOCC1)NCc1ccc(F)cc1 | 21.6
O=C(O)c1ccc([N+](=O)[O-])c(CS(=O)(=O)c2ccc(Cl)cc2)c1 | 6.82
COc1cccc(C2C(=O)c3ccccc3C2=O)c1 | 16.9
FC(F)(F)c1nc2ccccc2nc1N/N=C\c1ccccc1 | 12.3
CC(C)(O)CC[C@@H](O)[C@](C)(O)C1CC[C@@]2(O)C3=CC(=O)[C@]4(O)C[C@@H](O)[C@@H](O)C[C@]4(C)C3CC[C@]12C (some centres unmarked) | 30.1
O=C(CNC(=O)c1ccco1)OCc1ccc(Br)cc1 | 2.8
COc1cc(C(=O)NCC(c2ccco2)N2CCCC2)ccc1OCc1c(C)noc1C (centres unmarked) | -21.1
COc1cc(CN2CCCCC2C(=O)Nc2ccc(Oc3ccccc3)nc2)ccc1O (centres unmarked) | -4.36
COCCCN(C(=O)CCOc1ccccc1C)c1c(N)n(Cc2ccccc2)c(=O)[nH]c1=O | -3.05
COCCCn1c(SCC(=O)Nc2oc(C)c3c(C)n[nH]c(=O)c23)nc2sc3c(c2c1=O)CCC3 | -49.7
CCc1nc(NCCN2CCOCC2)c2oc3ccccc3c2n1.Cl | -28.2
OC(CSc1ccccc1Cl)CN1CCN(c2ccccc2F)CC1 (centres unmarked) | -30.7
COC(=O)C(C)N=Cc1ccccc1 (centres unmarked) | 12.9
Cc1ccc2c(CN3CCN(Cc4ccccc4)CC3)cc(=O)oc2c1C | -55.3
CC(C)NC(=O)c1sc(=S)n2c1[nH]c(=O)c1ccc(C(=O)NCCc3ccc(Cl)cc3)cc12 | 14.1
O=C1OC(CCl)CN1Cc1c(Cl)cccc1Cl (centres unmarked) | -0.492
COC(=O)c1cc(S(=O)(=O)NCC2CCN(Cc3ccccc3F)CC2)c[nH]1 | -21.4
OC1CCCN(CC(O)COC(c2ccccc2)c2ccccc2)C1 (centres unmarked) | -18
CCSc1nnc(CNc2ccc(F)cc2)n1CC1CCCO1 (centres unmarked) | -15.1
O=C(c1cc2ccccc2oc1=O)N(Cc1ccco1)CC1CCCO1 (centres unmarked) | 6.96
CCOC(=O)C1CCN(Cc2ccc(OC)c(OCc3ccccc3)c2)CC1 | -38.3

Compound | hERG current change (%, negative = inhibition) at 10uM [%]
CN1CCN(C(=O)c2cnn(-c3ccccc3)c2NC(=O)c2cccs2)CC1 | -29.2
COCCn1c(SCC(=O)Nc2ccc(Cl)cn2)nc2ccccc21 | -32.1
O=C1CCCC(=O)N1c1ccc(O)cc1 | 2.73
CCCCN(CCCNC(=O)C1CCN(S(=O)(=O)N2CCOCC2)CC1)c1ccccc1 | -48.8
O=C(CN1CCC(NC(=O)Nc2ccccc2)CC1)Nc1cccc([N+](=O)[O-])c1 | -40.6
CCCn1c(C2CC(=O)N(c3ccc(C)cc3)C2)nc2ccccc21 (centres unmarked) | -52.9
CCCCCN(C(=O)CCC(=O)OCc1ccc(C(C)(C)C)cc1)c1c(N)n(CCCC)c(=O)[nH]c1=O | -8.09
O=S(=O)(Nc1nc2ccccc2nc1N1CCc2ccccc2C1)c1ccc(Cl)cc1 | 7.74
CCCC(C)NC(=O)/C=C/c1cccc([N+](=O)[O-])c1 (centres unmarked) | -7.16
Cc1ccc(CN2CCN(C(=O)c3ccncc3)CC2)cc1.O=C(O)C(=O)O | -0.159
COC(=O)C1CCN(C(=O)COC(=O)c2oc3ccc(OC)cc3c2C)CC1 | -17.3
COc1cccc(N2C(=O)/C(=C/c3ccc(C)o3)C(=O)NC2=S)c1 | 15
CC(C)(C)S(=O)(=O)c1nc2ccccc2s1 | 6.74
O=C(c1ccco1)N1CCCN(Cc2nc(-c3ccc4c(c3)OCO4)no2)CC1 | -46.1
Cn1c(CCN2CCOCC2)nc2cc(NC(=O)COc3ccc([N+](=O)[O-])cc3)ccc21 | -21.1
CC(=O)Nc1ccc(S(=O)(=O)N2CCN(S(=O)(=O)N3CCCCCC3)CC2)cc1 | 8.41
C/C(=N\Nc1nc2ccccc2[nH]1)c1ccc(C)o1 | -17.7
COc1cccc(/C=C2\SC(=O)NC2=O)c1OCc1ccc(C(=O)O)cc1 | 9.69
Cc1cccc(OCC(=O)N(Cc2ccccc2)c2c(N)n(Cc3ccccc3)c(=O)[nH]c2=O)c1 | -11.2
CCC1CCc2sc(C(=O)NCC3CCCO3)cc2C1 (centres unmarked) | -12.1
Cc1ccc(NC(=O)C2CCC(CNC(=O)[C@@H]3Cc4ccccc4CN3)CC2)cc1 (some centres unmarked) | -25.8
O=C(/C=C/N1CCN(Cc2ccccc2)CC1)C(F)(F)F | 4.36
O=C(NCc1ccccn1)c1cc(-c2ccncc2)nc2ccccc12 | -25.6

Compound | hERG current change (%, negative = inhibition) at 10uM [%]
Cn1nccc1C(=O)NC1CC(C)(C)Cc2c1cnn2-c1ccc(F)cc1 (centres unmarked) | -61.4
O=C1c2cccc3cccc(c23)C(=O)N1CCN1CCN(CC(O)COc2ccccc2)CC1 (centres unmarked) | -60
CN(Cc1ccccc1Br)C(=O)CN1C(=O)NC2(CCCCCC2)C1=O | -11.1
Cc1cc(N2C(=O)CC(N3CCN(c4ccc(C(=O)c5cccs5)cc4)CC3)C2=O)no1 (centres unmarked) | -37.3
CCC1=C([N+](=O)[O-])C(c2ccc3c(c2)OCO3)NC(=O)N1 (centres unmarked) | 16
CCOC(=O)CSc1nnc(Cc2ccccc2)n1-c1ccc(C)cc1 | -37.4
O=C(Nc1nccs1)c1cccc(NC(=O)C(F)(F)F)c1 | -5.07
Cc1ncc(C[n+]2csc(CCOC(=O)CC34CC5CC(CC(C5)C3)C4)c2C)c(N)n1.Cl.[Cl-] | -4.79
O=C(NC(=S)Nc1ccccc1N1CCCCC1)c1cccs1 | 6.21
O=C(c1ccco1)N1CCN(Cc2cc(=O)c(OCc3cccc(F)c3)co2)CC1 | -76.4
C[C@]12CCC(=O)C=C1CCC1C2CC[C@@]2(C)C1CC[C@@]2(O)CC#N (some centres unmarked) | -59.8
CC(C)N(Cc1nc(-c2ccc(Cl)cc2)no1)C(=O)CCC1CCCC1 | -7.81
Cc1ccc(S(=O)(=O)N(C)c2ccccc2)cc1 | -11.8
CC1CCN(Cc2c(C(=O)N/N=C/c3ccc(C(C)C)cc3)nnn2-c2nonc2N)CC1 | 20.2
O=C(NC1CCS(=O)(=O)C1)/C(=C\c1ccco1)NC(=O)c1ccccc1 (centres unmarked) | 1.36
Nc1nc2ccc(C(=O)Nc3ccccc3)cc2s1 | 7.6
Cc1ccccc1OCCC(=O)N(CC(C)C)c1c(N)n(Cc2ccccc2)c(=O)[nH]c1=O | -64.4
COc1cc(OC)c(NC(=O)CCc2nc(-c3ccc(C)cc3)no2)cc1Cl | 6.21
CNC(=O)C(=O)NCC1CCCN1S(=O)(=O)c1cccs1 (centres unmarked) | 12.4
CCC12CN3CCN(CC(C3)/C1=N/NC(=O)c1ccncc1)C2 | 21.2
